Measured values from article PMC4336329 (PLoS ONE, 2015).
Hit rate of the full screen: of about 310,000 compounds, about 14,000 (4.5%) showed an effect of 50% or more. The effect is printed as a negative number. The sample holds strong results, similar compounds and a random draw of the others, so the mix is not that of the screen.

Biological target: human ether-à-go-go-related gene (hERG) potassium channel (human, UniProt Q12809)
Assay: primary screen, population patch clamp on CHO cells stably expressing hERG; higher = less effect of the substance
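Note: peak tail current of the secondary pulse compared with the same well before compound.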

Sequence of human ether-à-go-go-related gene (hERG) potassium channel (Q12809 whole entry, looked up): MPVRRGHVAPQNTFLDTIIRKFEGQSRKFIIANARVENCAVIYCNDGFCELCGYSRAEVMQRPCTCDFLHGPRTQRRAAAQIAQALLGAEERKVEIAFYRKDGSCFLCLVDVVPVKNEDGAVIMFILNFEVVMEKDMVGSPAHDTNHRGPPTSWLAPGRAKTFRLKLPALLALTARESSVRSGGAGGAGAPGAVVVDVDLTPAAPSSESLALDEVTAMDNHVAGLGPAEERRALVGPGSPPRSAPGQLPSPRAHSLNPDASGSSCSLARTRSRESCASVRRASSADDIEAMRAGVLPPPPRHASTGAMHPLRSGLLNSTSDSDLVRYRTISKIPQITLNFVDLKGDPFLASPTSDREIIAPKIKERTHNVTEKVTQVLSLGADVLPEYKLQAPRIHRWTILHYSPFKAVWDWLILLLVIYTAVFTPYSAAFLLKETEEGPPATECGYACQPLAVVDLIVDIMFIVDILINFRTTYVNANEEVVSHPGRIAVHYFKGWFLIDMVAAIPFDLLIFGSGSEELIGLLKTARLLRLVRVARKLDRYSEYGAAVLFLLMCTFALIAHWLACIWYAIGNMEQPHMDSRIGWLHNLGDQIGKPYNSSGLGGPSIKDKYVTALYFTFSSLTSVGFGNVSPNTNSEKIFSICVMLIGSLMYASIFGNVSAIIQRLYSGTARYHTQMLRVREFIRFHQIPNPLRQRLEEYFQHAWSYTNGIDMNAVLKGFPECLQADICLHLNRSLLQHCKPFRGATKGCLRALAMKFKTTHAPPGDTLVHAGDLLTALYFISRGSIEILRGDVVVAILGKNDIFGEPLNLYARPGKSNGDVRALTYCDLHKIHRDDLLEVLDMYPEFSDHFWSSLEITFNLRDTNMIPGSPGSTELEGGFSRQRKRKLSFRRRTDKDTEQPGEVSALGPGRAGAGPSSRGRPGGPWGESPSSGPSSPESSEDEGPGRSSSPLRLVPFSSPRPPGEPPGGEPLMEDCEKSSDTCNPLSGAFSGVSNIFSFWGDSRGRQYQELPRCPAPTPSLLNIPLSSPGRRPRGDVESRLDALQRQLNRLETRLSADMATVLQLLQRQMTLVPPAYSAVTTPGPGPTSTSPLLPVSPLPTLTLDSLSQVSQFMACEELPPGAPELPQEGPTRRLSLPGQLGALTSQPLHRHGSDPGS

Compound	hERG current change (%, negative = inhibition) at 10uM
COc1ccc(OCCCCN(C)Cc2ccccc2)cc1.O=C(O)C(=O)O	-45.7%
Cc1cc(C(=O)N2CCCC(N3CCN(c4cccc(C(F)(F)F)c4)CC3)C2)n[nH]1 (centres unmarked)	-53.2%
CC(=O)NN1C(=O)/C(=C\c2ccc(Cl)cc2)SC1=S	0.662%
CSCC[C@H](NC(=O)COc1ccc(Cl)cc1)c1nc2ccccc2[nH]1	-56.5%
COc1cc(C=O)ccc1OCC(=O)N1CCOCC1	2.65%
Cc1nn(Cc2ccccc2)c(C)c1NC(=O)CCC(=O)O	2.81%
Cc1cccc(N2N=C(C(=O)Nc3ccc(Cl)c(S(=O)(=O)N4CCOCC4)c3)CCC2=O)c1	-52.4%
O=C1C2CC=CCC2C(=O)N1CNc1ccccc1 (centres unmarked)	14.7%
CN(Cc1ccccc1)C(=O)c1cc2ccccc2o1	-23%
O=C(CCCn1ncn2c(cc3occc32)c1=O)NCc1cccc(Cl)c1	-61.3%
CC(=O)c1cccc(NC(=O)CN(C)Cc2ccc(OC(F)F)cc2)c1	-55%
COc1cc2c(cc1OC)CN(C(=O)c1cccc(S(=O)(=O)N(C)C)c1)CC2	6.05%
COCCn1c(SCC(=O)N(C)C2CCS(=O)(=O)C2)nc2ccccc2c1=O (centres unmarked)	-12.1%
Cc1cccn2c(CN[C@@H]3CCCC[C@H]3c3ccccc3)c(C(=O)N3CCOCC3)nc12	-12.9%
CCOc1ccc(NC(=O)CN(C)C(=O)C2CCN(C(=O)c3ccc(Cl)cc3)CC2)cc1OCC	-48.1%
Cn1c(=O)[nH]c(=O)c2c1nc(NCCCO)n2CCCc1ccccc1	-5.36%
Cc1ccc2nc(SCC(=O)N3CC(C)OC(C)C3)nc(=O)n2c1 (centres unmarked)	-13%
CC(=O)c1ccc(N2CCN(C(=O)c3cc4c(-c5ccccc5F)nn(C)c4s3)CC2)cc1	-20.7%
CCC(=O)c1ccccc1OCCCN1C(=O)NC(C)(C)C1=O	0.00578%
O=C(c1ccc(F)cc1)N1CCCC(C(=O)N2CCCCC2)C1 (centres unmarked)	16.5%
O=C(COc1ccc(Cl)cc1)Nc1ccc2c(c1)nc1n2CCOC1	-34%
CCc1ccc(CNCc2cccs2)cc1.Cl	-22.9%

Compound	hERG current change (%, negative = inhibition) at 10uM
Cc1ccc(-c2nnc(N3CCN(C(=O)CSc4ncn[nH]4)CC3)c3ccccc23)cc1	-32.6%
CN(Cc1ccccc1)c1nc2c(c(=O)n(C)c(=O)n2C)n1CCSc1ncccn1	-13.7%
C=C[C@]1(C)C=C2CCC3[C@](C)(CCC[C@@]3(C)C(=O)O)C2CC1 (some centres unmarked)	13.3%
C#CCNc1c2c(nc3ncnn13)CC(C)CC2 (centres unmarked)	-10.7%
CC/C(=N/NC(=O)CCC(=O)Nc1ccccc1OC)c1ccccc1	-1.67%
COc1cccc(C(=O)NCCCn2ccnc2)c1	7.29%
Cc1ccc(-c2nc3c(=O)n(C)c4ccccc4c3o2)cc1	22.3%
Cc1cc(Cl)ccc1OCCCC(=O)NCCCn1ccnc1	-68.1%
COCCN(Cc1ccccc1)C(=S)Nc1ccc(Cl)cc1	11.1%
COc1cc(/C=N/NC(=O)c2ccc(Cl)cc2)ccc1OCC(=O)N1CC(C)OC(C)C1 (centres unmarked)	-18.3%
CCCc1ccc(OCC(O)CN2CCN(c3ccccc3)CC2)cc1.Cl (centres unmarked)	-46.5%
COc1ccc(NC(=S)Nc2ccccn2)cc1	13.5%
C=CCNC(=O)/C(=C\C=C\c1ccccc1)NC(=O)c1ccccc1Cl	-49.7%
COC(=O)c1ccc(/C=N/N2CCN(Cc3ccccc3Cl)CC2)cc1	5.88%
O=C(CC(c1ccccc1)c1ccccc1)NCC(O)c1ccc([N+](=O)[O-])cc1 (centres unmarked)	-58.1%
CC(C)NC(=O)[C@]1(C)CCC[C@@]2(C)C3CC[C@@]4(C)C[C@]3(CCC21)CC4=O (some centres unmarked)	6.23%
Cc1ccc(S(=O)(=O)Oc2ccc(/C=C3\N=C(c4cccc(C)c4)OC3=O)cc2)cc1	1.5%
O=C(CCNS(=O)(=O)c1ccccc1F)N1CCN(C/C=C/c2ccccc2)CC1	-47.8%
C=CCN(c1ccccc1C(=O)O)S(=O)(=O)c1ccc(NC(=O)OC)cc1	4.39%
Cc1ccc(Nc2nc(N)nc(CN3CCN(c4ccccc4)CC3)n2)cc1Cl	-66.4%
COc1ccc(CC(=O)N2CCc3cc(OC)c(OC)cc3C2O)cc1OC (centres unmarked)	8.05%
COc1ccc(CNC(=O)C[C@H]2C(=O)N(Cc3ccc(OC)cc3)C[C@@H]2Cc2ccccc2)cc1	-45.9%
